In PubChem BioAssay (NCATS):
Values without a mark were called inactive. Inconclusive results are not listed. Entries that show only a call come without a potency. Active and inactive are the calls of the source. Unless noted, calls follow the shape of the dose curve; as a rule, active = well fitted curve in the direction sought with a large enough effect; inconclusive = small, poorly fitted or top-dose-only effect, or another doubt; inactive = no such curve, though single readings can be large; an effect the other way counts as inactive or inconclusive.

Columns and labels:
[1] = biological target: Glucocorticoid receptor (Homo sapiens) (UniProt P04150); experiment: GR-GFP Redistribution (AID 450;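 active = compounds whose dose series gives a full or clear partial fitted curve of increased nuclear translocation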; also: potency is read from the fitted curve at half-maximal effect); details: U2OS GR-GFP nuclear translocation, laser cytometry, 2 h
[2] = biological target: Glucocorticoid receptor (Homo sapiens) (UniProt P04150); experiment: GR-EFC Redistribution (AID 451; calls by dose curve; also: potency is read from the fitted curve at half-maximal effect); details: CHO-K1 GR-EFC translocation, beta-gal luminescence, 2 h
Summary of the method: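 CHO-K1 cells expressing nuclear EA and GR-ED fragments of b-gal; compounds titrated up to 46 uM final, 2 h at 37 C. GR nuclear translocation read as complemented b-gal luminescence after 1 h RT detection.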

[3] = biological target: Mitogen-activated protein kinase 10 (Mus musculus) (UniProt Q61831); experiment: JNK3 AlphaScreen Assay (AID 530; active = well fitted curve in either direction with a large enough effect, not every such curve was filed as active;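 also: kinase came from lysate of stimulated human HepG2 cells; signal reports phosphorylation of biotinylated GST-cJun 1-79 at Ser73 with 10 µM ATP; series mostly up to about 57 µM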)
Summary of the method: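 Pre-activated (IL-1β/TNFα) JNK3 in HepG2 lysates phosphorylates biotin-GST-cJun(1-79), 10 uM ATP; anti-phospho-cJun(Ser73) AlphaScreen read at room temperature, pH 7.6 Tris buffer. Compounds pre-incubated 15 min as titrations.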

[4] = biological target: 3',5'-cyclic-AMP phosphodiesterase 4B (Homo sapiens) (UniProt Q07343); experiment: qHTS Assay for Inhibitors of PDE-IV (AID 607; active = well fitted activation curve with a large enough effect in the main read-out, with a control signal flat, not every such curve was filed as active)
Summary of the method: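 HEK293 ACTOne cells with CNG channel (1000/well), endogenous PDE4; membrane potential dye, compounds up to 22.9 uM final. Fluorescence Ex 535/Em 590; RO 20-1724 (100 uM final) as reference.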

[5] = biological target: Cytochrome P450 3A4 (Homo sapiens) (UniProt P08684); experiment: qHTS Assay for Inhibitors and Substrates of Cytochrome P450 3A4 (AID 884); also: nearly all actives have a fitted effect of over 50% in size; also: potency is read from the fitted curve at half-maximal effect
Summary of the method: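 20 nM human CYP3A4 with 25 uM Luciferin-PPXE (at KM) in 200 mM KPO4, preincubated 10 min with compound; NADPH regeneration started a 60 min RT reaction. Luciferin detected by luminescence, normalized to 57 uM ketoconazole as full inhibition.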

[6] = biological target: Ubiquitin carboxyl-terminal hydrolase 1 (Homo sapiens) (UniProt O94782); experiment: Inhibitors of USP1/UAF1: Pilot qHTS (AID 504865);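 also: rhodamine fluorescence freed from ubiquitin-rhodamine substrate followed over time; top concentration of the series differs between compounds; nearly all actives have a fitted effect of over 35% in size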
Summary of the method: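 USP1/UAF1 complex (1nM) preincubated with compound 15 min at room temperature, then Ub-Rho substrate (150nM final) added. Fluorescence read kinetically at 480/540 nm, 6 reads every 60 seconds. Buffer: 50mM HEPES pH 7.8, 0.5mM EDTA, 0.1 mg/ml BSA, 1mM TCEP, 0.01% Tween-20.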

[7] = biological target: DNA dC->dU-editing enzyme APOBEC-3G (Homo sapiens) (UniProt Q9HC16); experiment: qHTS for inhibitors of Vif-A3G interactions: Validation (AID 588379)
Summary of the method: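 HeLa cells stably expressing Vif and A3G-eYFP, 700 cells/well, incubated overnight at 37 deg C, then exposed to compound overnight at 37 deg C. Inhibition of Vif-mediated degradation read as increased yellow fluorescence (Ex 488/Em 500-530) by laser-scanning cytometry.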

[8] = test system: Zika virus NS2B-NS3 protease; experiment: Primary screen GU AMC qHTS for Zika virus inhibitors (AID 1347154); also: nearly all actives have a fitted effect of over 70% in size
Summary of the method: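 Unlinked Zika NS2B hydrophilic domain–NS3 protease complex at 25 nM in 10 mM Tris-HCl pH 8.0, 0.01% Tween 20, with an AMC peptide substrate. Fluorescence change (340/450 nm) over 15 min at room temperature, normalized to controls, fitted to 4-parameter Hill.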

[9] = Primary qHTS for small molecule stabilizers of the endoplasmic reticulum resident proteome: Secreted ER Calcium Modulated Protein (SERCaMP) assay (AID 1508630)
Summary of the method: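 GLuc-SERCaMP-expressing SH-SY5Y cells, pretreated 16 h with compound, are challenged with thapsigargin to empty ER calcium stores; after 4 h, coelenterazine is added directly to the medium and luminescence is imaged.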

[10] = biological target: Cytochrome P450 1A2 (Homo sapiens) (UniProt P05177); experiment: p450-cyp1a2 (AID 410; calls by dose curve; also: potency is read from the fitted curve at half-maximal effect)
Summary of the method: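 Luminescent readout of luciferin formed from Luciferin-ME by human CYP1A2; data normalized against complete inhibition by 57 uM furafylline. Enzyme 20nM, substrate 100uM at Km, 100mM KPO4 buffer, 60 min reaction at room temperature.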

[11] = biological target: Cytochrome P450 3A4 (Homo sapiens) (UniProt P08684); experiment: qHTS Assay for Activators of Cytochrome P450 3A4 (AID 885); also: nearly all actives have a fitted effect of over 65% in size
Summary of the method: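 Human CYP3A4 (20 nM) with Luciferin-PPXE at 25 uM (its KM) in 200 mM KPO4; 10 min compound preincubation, then NADPH regeneration and 60 min reaction at RT. Luciferin read by luminescence; normalized to 57 uM ketoconazole full inhibition.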

[12] = biological target: Cytochrome P450 2D6 (Homo sapiens) (UniProt P10635); experiment: qHTS Assay for Inhibitors and Substrates of Cytochrome P450 2D6 (AID 891); also: potency is read from the fitted curve at half-maximal effect; nearly all actives have a fitted effect of over 60% in size
Summary of the method: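 Human CYP2D6 (5 nM) with 30 uM Luciferin-ME EGE (at Km) in 100 mM KPO4, compound preincubated 10 min, then NADPH regeneration system for 60 min at room temperature. Luciferin read by luminescence; normalized to 1.43 uM quinidine.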

[13] = biological target: Cytochrome P450 2C9 (Homo sapiens) (UniProt P11712); experiment: qHTS Assay for Inhibitors and Substrates of Cytochrome P450 2C9 (AID 883); also: potency is read from the fitted curve at half-maximal effect; nearly all actives have a fitted effect of over 60% in size
Summary of the method: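 10nM CYP2C9 + 100uM Luciferin-H (=KM), 25mM KPO4; cpd 10 min 37C; NADPH regen, 60 min 37C; stop/detect with P450 Glo-Buffer 20 min; luminescence. Norm. to 57uM sulphaphenazole as full inhibition.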

[14] = biological target: Cytochrome P450 2C19 (Homo sapiens) (UniProt P33261); experiment: qHTS Assay for Inhibitors and Substrates of Cytochrome P450 2C19 (AID 899); also: potency is read from the fitted curve at half-maximal effect; nearly all actives have a fitted effect of over 60% in size
Summary of the method: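 Luminescent read-out of luciferin formed from Luciferin-H EGE (10uM, equal to KM). Enzyme 5nM in 50mM KPO4; compound added, 10 min at 37C, then NADPH regenerating system for 60 min at 37C. Full inhibition defined by 57uM ketoconazole.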

Chain of Ubiquitin carboxyl-terminal hydrolase 1 (Homo sapiens) (O94782 whole entry, looked up): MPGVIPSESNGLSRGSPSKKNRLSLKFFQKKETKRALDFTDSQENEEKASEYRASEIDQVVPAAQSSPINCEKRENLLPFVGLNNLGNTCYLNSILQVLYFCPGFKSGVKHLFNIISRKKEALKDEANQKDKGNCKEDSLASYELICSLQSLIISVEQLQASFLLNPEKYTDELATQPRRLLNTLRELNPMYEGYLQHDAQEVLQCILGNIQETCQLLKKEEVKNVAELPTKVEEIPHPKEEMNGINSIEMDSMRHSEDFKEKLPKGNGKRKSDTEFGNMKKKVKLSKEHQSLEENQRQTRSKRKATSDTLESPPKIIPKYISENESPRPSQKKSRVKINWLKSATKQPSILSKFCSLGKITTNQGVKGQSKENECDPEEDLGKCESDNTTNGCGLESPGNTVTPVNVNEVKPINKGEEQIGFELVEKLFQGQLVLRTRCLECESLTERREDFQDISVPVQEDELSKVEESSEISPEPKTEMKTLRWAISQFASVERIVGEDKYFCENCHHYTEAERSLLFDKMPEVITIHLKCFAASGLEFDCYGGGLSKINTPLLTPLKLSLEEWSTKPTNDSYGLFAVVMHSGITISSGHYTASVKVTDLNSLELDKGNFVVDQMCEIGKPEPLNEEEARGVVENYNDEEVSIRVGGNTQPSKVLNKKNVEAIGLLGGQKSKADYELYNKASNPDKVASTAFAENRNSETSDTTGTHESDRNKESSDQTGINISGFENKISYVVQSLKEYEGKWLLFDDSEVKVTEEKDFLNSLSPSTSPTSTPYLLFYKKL
Chain of Glucocorticoid receptor (Homo sapiens) (P04150 whole entry, looked up, the tested form may be a part): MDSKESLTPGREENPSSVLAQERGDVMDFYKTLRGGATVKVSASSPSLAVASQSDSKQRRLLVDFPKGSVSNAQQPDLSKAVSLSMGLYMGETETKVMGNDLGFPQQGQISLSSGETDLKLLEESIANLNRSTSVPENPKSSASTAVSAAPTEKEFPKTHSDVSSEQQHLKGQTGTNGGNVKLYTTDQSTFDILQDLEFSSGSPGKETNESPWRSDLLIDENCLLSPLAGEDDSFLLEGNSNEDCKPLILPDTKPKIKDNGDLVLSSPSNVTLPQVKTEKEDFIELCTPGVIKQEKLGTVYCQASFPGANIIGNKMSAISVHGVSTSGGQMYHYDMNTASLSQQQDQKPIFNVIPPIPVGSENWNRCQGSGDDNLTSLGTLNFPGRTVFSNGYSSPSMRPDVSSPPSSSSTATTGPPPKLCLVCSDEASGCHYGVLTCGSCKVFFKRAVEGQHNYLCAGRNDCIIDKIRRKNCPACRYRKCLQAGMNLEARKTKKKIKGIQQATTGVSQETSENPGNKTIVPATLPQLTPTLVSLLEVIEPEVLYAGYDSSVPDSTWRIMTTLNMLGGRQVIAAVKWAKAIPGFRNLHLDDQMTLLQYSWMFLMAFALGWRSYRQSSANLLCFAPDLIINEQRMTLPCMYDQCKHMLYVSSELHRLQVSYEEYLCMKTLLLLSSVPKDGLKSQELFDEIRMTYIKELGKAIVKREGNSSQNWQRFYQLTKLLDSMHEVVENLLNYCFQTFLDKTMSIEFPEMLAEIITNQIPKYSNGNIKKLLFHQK
Chain of DNA dC->dU-editing enzyme APOBEC-3G (Homo sapiens) (Q9HC16 whole entry, looked up): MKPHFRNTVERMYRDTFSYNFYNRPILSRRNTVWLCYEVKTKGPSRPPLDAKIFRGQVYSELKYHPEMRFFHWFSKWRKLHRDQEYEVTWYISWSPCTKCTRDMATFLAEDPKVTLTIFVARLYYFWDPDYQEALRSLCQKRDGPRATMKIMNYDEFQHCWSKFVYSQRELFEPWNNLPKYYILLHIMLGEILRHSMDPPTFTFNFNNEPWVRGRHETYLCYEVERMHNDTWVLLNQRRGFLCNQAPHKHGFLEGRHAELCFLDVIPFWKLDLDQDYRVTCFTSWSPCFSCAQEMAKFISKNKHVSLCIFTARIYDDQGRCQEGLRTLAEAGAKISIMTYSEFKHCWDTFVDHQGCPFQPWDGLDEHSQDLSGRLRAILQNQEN
Chain of Cytochrome P450 1A2 (Homo sapiens) (P05177 whole entry, looked up): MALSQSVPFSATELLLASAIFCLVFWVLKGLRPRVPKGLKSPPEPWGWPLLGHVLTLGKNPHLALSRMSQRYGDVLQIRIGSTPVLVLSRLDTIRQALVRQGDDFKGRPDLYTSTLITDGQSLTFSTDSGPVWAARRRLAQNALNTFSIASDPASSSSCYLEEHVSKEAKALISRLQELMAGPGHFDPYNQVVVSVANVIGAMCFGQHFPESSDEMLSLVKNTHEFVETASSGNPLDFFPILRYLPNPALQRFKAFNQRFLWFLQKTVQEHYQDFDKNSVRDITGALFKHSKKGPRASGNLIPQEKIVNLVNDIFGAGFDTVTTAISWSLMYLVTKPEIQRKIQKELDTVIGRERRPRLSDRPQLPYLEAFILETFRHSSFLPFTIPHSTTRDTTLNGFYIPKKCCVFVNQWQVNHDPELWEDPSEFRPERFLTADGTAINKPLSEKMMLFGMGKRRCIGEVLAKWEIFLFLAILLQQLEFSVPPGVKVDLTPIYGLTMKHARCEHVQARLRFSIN
Chain of Cytochrome P450 3A4 (Homo sapiens) (P08684 whole entry, looked up): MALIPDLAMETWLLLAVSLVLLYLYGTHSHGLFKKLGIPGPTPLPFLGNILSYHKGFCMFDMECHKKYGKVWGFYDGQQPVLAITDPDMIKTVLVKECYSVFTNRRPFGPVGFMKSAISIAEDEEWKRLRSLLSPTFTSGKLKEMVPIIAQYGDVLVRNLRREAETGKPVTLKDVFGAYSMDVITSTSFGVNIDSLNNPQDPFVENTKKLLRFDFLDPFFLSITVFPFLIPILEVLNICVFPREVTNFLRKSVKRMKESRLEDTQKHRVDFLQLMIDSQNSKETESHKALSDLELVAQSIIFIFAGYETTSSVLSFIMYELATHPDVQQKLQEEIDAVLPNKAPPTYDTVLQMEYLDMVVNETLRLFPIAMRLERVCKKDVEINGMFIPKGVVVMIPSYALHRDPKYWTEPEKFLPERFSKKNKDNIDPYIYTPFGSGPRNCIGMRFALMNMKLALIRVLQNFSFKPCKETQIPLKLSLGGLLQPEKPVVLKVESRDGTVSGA
Chain of 3',5'-cyclic-AMP phosphodiesterase 4B (Homo sapiens) (Q07343 whole entry, looked up): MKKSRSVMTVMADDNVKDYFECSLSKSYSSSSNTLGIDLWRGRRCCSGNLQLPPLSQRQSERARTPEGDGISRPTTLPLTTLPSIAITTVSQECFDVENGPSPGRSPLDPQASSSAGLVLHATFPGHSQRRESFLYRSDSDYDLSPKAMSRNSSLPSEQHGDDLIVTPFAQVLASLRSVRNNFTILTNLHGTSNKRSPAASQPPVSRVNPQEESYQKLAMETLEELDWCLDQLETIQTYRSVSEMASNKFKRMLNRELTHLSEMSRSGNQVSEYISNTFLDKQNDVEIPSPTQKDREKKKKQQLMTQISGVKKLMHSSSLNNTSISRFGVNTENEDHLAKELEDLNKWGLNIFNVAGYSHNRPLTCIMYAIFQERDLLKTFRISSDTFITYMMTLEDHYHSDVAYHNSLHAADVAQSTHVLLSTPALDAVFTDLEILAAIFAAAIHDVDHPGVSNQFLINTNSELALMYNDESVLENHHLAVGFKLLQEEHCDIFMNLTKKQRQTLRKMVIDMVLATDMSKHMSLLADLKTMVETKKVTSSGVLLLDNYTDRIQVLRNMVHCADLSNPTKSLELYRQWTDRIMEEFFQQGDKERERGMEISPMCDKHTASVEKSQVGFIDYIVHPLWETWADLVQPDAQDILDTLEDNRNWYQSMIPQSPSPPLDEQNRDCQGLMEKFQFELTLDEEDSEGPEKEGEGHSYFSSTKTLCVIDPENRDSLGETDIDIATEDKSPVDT
Chain of Cytochrome P450 2C9 (Homo sapiens) (P11712 whole entry, looked up): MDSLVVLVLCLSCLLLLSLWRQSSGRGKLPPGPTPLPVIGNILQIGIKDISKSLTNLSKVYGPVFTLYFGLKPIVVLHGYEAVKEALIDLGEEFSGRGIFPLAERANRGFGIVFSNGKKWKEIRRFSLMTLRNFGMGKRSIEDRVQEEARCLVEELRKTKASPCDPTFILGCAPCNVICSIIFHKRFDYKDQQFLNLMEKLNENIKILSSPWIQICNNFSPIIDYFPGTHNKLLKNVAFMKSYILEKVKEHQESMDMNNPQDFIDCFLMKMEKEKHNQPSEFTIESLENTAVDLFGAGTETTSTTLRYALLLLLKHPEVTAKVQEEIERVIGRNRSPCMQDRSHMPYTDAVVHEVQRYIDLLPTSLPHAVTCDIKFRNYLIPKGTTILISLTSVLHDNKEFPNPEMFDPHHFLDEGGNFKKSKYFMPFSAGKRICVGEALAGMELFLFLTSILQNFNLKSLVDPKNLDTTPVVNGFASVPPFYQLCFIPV
Chain of Cytochrome P450 2D6 (Homo sapiens) (P10635 whole entry, looked up): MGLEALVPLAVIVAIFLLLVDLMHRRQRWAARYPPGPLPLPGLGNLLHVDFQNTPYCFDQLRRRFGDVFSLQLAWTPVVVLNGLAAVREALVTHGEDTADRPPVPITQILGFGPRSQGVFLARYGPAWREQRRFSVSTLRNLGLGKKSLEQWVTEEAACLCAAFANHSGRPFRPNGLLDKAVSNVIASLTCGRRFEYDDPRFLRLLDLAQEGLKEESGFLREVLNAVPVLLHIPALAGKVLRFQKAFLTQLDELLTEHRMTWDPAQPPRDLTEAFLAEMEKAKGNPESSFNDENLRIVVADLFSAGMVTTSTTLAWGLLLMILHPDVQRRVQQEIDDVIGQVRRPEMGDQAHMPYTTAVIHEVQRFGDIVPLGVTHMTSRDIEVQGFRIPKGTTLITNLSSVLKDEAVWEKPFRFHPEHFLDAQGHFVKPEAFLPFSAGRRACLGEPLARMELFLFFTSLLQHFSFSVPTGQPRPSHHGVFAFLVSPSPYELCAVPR

SMILES	Potency [1]	Potency [2]	Potency [3]	Potency [4]	Potency [5]	Potency [6]	Potency [7]	Potency [8]	Potency [9]	Potency [10]	Potency [11]	Potency [12]	Potency [13]	Potency [14]
O=C(NC1CCN(Cc2ccccc2)CC1)c1ccc(I)cc1	> 46 µM	> 46 µM	inactive	inactive	inactive	inactive	inactive	inactive	inactive	–	–	–	–	–
c1cc2c(cc1C1CCCCC1)c1c3n2CCN[C@H]3CCC1	> 46 µM	> 46 µM	inactive	–	–	–	inactive	inactive	inactive	15.8 µM (active)	inactive	–	–	–
Cc1ccccc1N=C(N)Nc1ccccc1C	–	> 46 µM	inactive	–	–	inactive	inactive	inactive	inactive	inactive	–	–	–	–
CC[C@]1(O)C[C@@H]2CN(CCc3c([nH]c4ccccc34)[C@](C(=O)OC)(c3cc4c(cc3OC)N(C)[C@H]3[C@](O)(C(=O)OC)[C@@H](C(=O)OC)[C@@]5(CC)C=CCN6CC[C@@]43[C@@H]65)C2)C1	> 46 µM	> 46 µM	inactive	–	–	–	inactive	inactive	inactive	inactive	inactive	–	–	–
CNCCCCCCCCSc1nc(C(C)C)ccc1C(=O)c1cccs1	> 46 µM	> 46 µM	inactive	–	2.51 µM (active)	–	–	inactive	inactive	31.6 µM (active)	inactive	0.0063 µM (active)	–	–
CN1Cc2c(C(=O)OC(C)(C)C)ncn2-c2ccsc2C1=O	> 46 µM	> 46 µM	–	–	–	–	inactive	inactive	inactive	15.8 µM (active)	–	–	5.01 µM (active)	1.26 µM (active)
Fc1ccc([C@H]2CCNC[C@H]2COc2ccc3c(c2)OCO3)cc1	> 46 µM	> 46 µM	inactive	–	–	–	inactive	inactive	inactive	3.16 µM (active)	inactive	–	–	–
COc1ccc2[nH]c(C(=O)c3ccccc3)cc2c1	> 46 µM	> 46 µM	–	–	–	–	inactive	inactive	inactive	0.1 µM (active)	–	–	–	–
NC1=NCCCC1	> 46 µM	> 46 µM	inactive	inactive	–	inactive	inactive	inactive	inactive	–	–	–	–	–
O=C(Nc1ccccc1)[C@@]12C[C@@H]1/C(=N/O)c1ccccc1O2	> 46 µM	> 46 µM	–	inactive	–	–	inactive	inactive	inactive	2.51 µM (active)	–	–	–	–
CC(=O)NCCc1c(Cc2ccccc2)[nH]c2ccccc12	> 46 µM	> 46 µM	–	inactive	7.94 µM (active)	–	inactive	inactive	inactive	12.6 µM (active)	inactive	–	–	–
